Results: the supplement of paper PMC8728848
This is one part of a sample in which the strongest signals are shown more often than they occur.

How the values were obtained:
Test in all cases: glycan array binding signal (z-score within array); higher = stronger binding
Details in all cases: glycan notation: IUPAC condensed, linker removed
[1] = biological target: Gal(b1-4)GlcNAc(b1-3)Gal(b1-4)GlcNAc(b1-3)Gal(b1-4)GlcNAc(b1-3)Gal(b1-4)GlcNAc(b1-3)Gal(b1-4)GlcNAc(b1-3)Gal(b1-4)GlcNAc(b1-2)Man(a1-3)[Gal(b1-4)GlcNAc(b1-3)Gal(b1-4)GlcNAc(b1-3)Gal(b1-4)GlcNAc(b1-3)Gal(b1-4)GlcNAc(b1-3)Gal(b1-4)GlcNAc(b1-3)Gal(b1-4)GlcNAc(b1-2)Man(a1-6)]Man(b1-4)GlcNAc(b1-4)GlcNAc
In short: (§1)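 The binding signal is a Z-score computed within each array. Data were drawn from 3228 arrays in the Consortium for Functional Glycomics database, restricted to those with a known protein sequence. Scores were averaged over arrays of the same protein sequence at different concentrations or buffers, and over linkers, and negative values can be taken as non-binding.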

[2] = biological target: Gal(b1-4)GlcNAc(b1-3)[GlcNAc(b1-6)]Gal(b1-4)GlcNAc
In short: as §1

[3] = biological target: Gal(b1-4)GlcNAc(b1-6)Gal(b1-4)GlcNAc
In short: as §1

[4] = biological target: Gal(b1-4)GlcNAc(b1-6)[Gal(b1-4)GlcNAc(b1-3)]GalNAc
In short: as §1

[5] = biological target: Gal3S(b1-3)GlcNAc
In short: as §1

[6] = biological target: Gal3S(b1-4)Glc
In short: as §1

[7] = biological target: Gal3S(b1-4)GlcNAc6S
In short: as §1

[8] = biological target: Gal6S(b1-4)Glc6S
In short: as §1

[9] = biological target: GalNAc(a1-3)GalNAc(a1-3)Gal(a1-4)Gal(b1-4)GlcNAc
In short: as §1

[10] = biological target: GalNAc(b1-3)Gal(a1-4)Gal(b1-4)GlcNAc(b1-3)Gal(b1-4)Glc
In short: as §1

[11] = biological target: GlcNAc(b1-2)[GlcNAc(b1-4)]Man(a1-3)[GlcNAc(b1-2)Man(a1-6)]Man(b1-4)GlcNAc(b1-4)GlcNAc
In short: as §1

[12] = biological target: GlcNAc(b1-3)Gal
In short: as §1

[13] = biological target: GlcNAc(b1-3)Gal(b1-4)GlcNAc(b1-3)Gal(b1-4)GlcNAc(b1-3)Gal(b1-4)GlcNAc(b1-3)Gal(b1-4)GlcNAc(b1-2)[GlcNAc(b1-3)Gal(b1-4)GlcNAc(b1-3)Gal(b1-4)GlcNAc(b1-3)Gal(b1-4)GlcNAc(b1-3)Gal(b1-4)GlcNAc(b1-6)]Man(a1-6)[GlcNAc(b1-3)Gal(b1-4)GlcNAc(b1-3)Gal(b1-4)GlcNAc(b1-3)Gal(b1-4)GlcNAc(b1-3)Gal(b1-4)GlcNAc(b1-2)Man(a1-3)]Man(b1-4)GlcNAc(b1-4)[Fuc(a1-6)]GlcNAc
In short: as §1

[14] = biological target: Kdn(a2-3)Gal(b1-4)Glc
In short: as §1

[15] = biological target: Man(a1-2)Man(a1-3)[Man(a1-2)Man(a1-6)]Man(a1-6)[Man(a1-2)Man(a1-2)Man(a1-3)]Man
In short: as §1

[16] = biological target: Man(a1-2)Man(a1-6)[Man(a1-3)]Man(a1-6)[Man(a1-2)Man(a1-2)Man(a1-3)]Man(b1-4)GlcNAc(b1-4)GlcNAc
In short: as §1

[17] = biological target: Man(a1-3)[Man(a1-6)]Man(a1-6)[Man(a1-2)Man(a1-3)]Man(b1-4)GlcNAc(b1-4)GlcNAc
In short: as §1

[18] = biological target: Neu5Ac(a2-3)Gal(b1-3)GlcNAc(b1-3)Gal(b1-4)GlcNAc
In short: as §1

[19] = biological target: Neu5Ac(a2-3)Gal(b1-4)GlcNAc(b1-3)Gal(b1-4)GlcNAc(b1-3)Gal(b1-4)GlcNAc
In short: as §1

[20] = biological target: Neu5Ac(a2-3)Gal(b1-4)GlcNAc(b1-3)GalNAc
In short: as §1

[21] = biological target: Neu5Ac(a2-3)[GalNAc(b1-4)]Gal(b1-4)Glc
In short: as §1

[22] = biological target: Neu5Ac(a2-6)Gal(b1-4)GlcNAc(b1-2)Man(a1-3)[GlcNAc(b1-2)Man(b1-4)GlcNAc(b1-2)Man(a1-6)]Man(b1-4)GlcNAc(b1-4)GlcNAc
In short: as §1

[23] = biological target: Neu5Ac(a2-6)Gal(b1-4)GlcNAc(b1-2)Man(a1-3)[Neu5Ac(a2-3)Gal(b1-4)GlcNAc(b1-2)Man(a1-6)]Man(b1-4)GlcNAc(b1-4)GlcNAc
In short: as §1

[24] = biological target: Neu5Ac(a2-6)Gal(b1-4)GlcNAc(b1-2)Man(a1-6)[GlcNAc(b1-2)Man(a1-3)]Man(b1-4)GlcNAc(b1-4)GlcNAc
In short: as §1

[25] = biological target: Neu5Ac(a2-6)Gal(b1-4)GlcNAc(b1-3)Gal(b1-4)GlcNAc(b1-2)Man(a1-3)[Neu5Ac(a2-6)Gal(b1-4)GlcNAc(b1-3)Gal(b1-4)GlcNAc(b1-2)Man(a1-6)]GalNAc
In short: as §1

[26] = biological target: Neu5Ac(a2-6)GalNAc(b1-4)GlcNAc6S
In short: as §1

[27] = biological target: Neu5Ac(a2-6)GlcNAc(b1-4)GlcNAc(b1-4)GlcNAc
In short: as §1

[28] = biological target: Neu5Gc(a2-8)Neu5Gc(a2-3)Gal(b1-4)GlcNAc(b1-3)Gal(b1-4)GlcNAc
In short: as §1

B1: Gal 9 (Homo sapiens), O00182 (protein)
chain: MAFSGSQAPYLSPAVPFSGTIQGGLQDGLQITVNGTVLSSSGTRFAVNFQTGFSGNDIAFHFNPRFEDGGYVVCNTRQNGSWGPEERKTHMPFQKGMPFDLCFLVQSSDFKVMVNGILFVQYFHRVPFHRVDTISVNGSVQLSYISFQNPRTVPVQPAFSTVPFSQPVCFPPRPRGRRQKPPGVWPANPAPITQTVIHTVQSAPGQMFSTPAIPPMMYPHPAYPMPFITTILGGLYPSKSILLSGTVLPSAQRFHINLCSGNHIAFHLNPRFDENAVVRNTQIDNSWGSEERSLPRKMPFVRGQSFSVWILCEAHCLKVAVDGQHLFEYYHRLRNLPTINRLEVGGDIQLTHVQT
With B1 the “glycan array binding signal (z-score)” value [1] was 9.39, the “glycan array binding signal (z-score)” value [2] was 0.555 and the “glycan array binding signal (z-score)” value [3] was -0.17. For the same binder, the “glycan array binding signal (z-score)” value [4] was -0.275, the “glycan array binding signal (z-score)” value [5] was 0.996 and the “glycan array binding signal (z-score)” value [6] was -0.132. The “glycan array binding signal (z-score)” value [7] was 4.06, the “glycan array binding signal (z-score)” value [8] was -0.299 and the “glycan array binding signal (z-score)” value [9] was 0.672. For the same binder, the “glycan array binding signal (z-score)” value [10] was -0.036, the “glycan array binding signal (z-score)” value [11] was -0.323 and the “glycan array binding signal (z-score)” value [12] was -0.323. The “glycan array binding signal (z-score)” value [13] was 2.32, the “glycan array binding signal (z-score)” value [14] was -0.315 and the “glycan array binding signal (z-score)” value [15] was -0.311. The “glycan array binding signal (z-score)” value [16] was -0.321, the “glycan array binding signal (z-score)” value [17] was -0.263 and the “glycan array binding signal (z-score)” value [18] was 0.431. The “glycan array binding signal (z-score)” value [19] was 0.554, the “glycan array binding signal (z-score)” value [20] was -0.265 and the “glycan array binding signal (z-score)” value [21] was -0.302. The “glycan array binding signal (z-score)” value [22] was 0.913, the “glycan array binding signal (z-score)” value [23] was -0.259 and the “glycan array binding signal (z-score)” value [24] was -0.323. For the same binder, the “glycan array binding signal (z-score)” value [25] was 5.41, the “glycan array binding signal (z-score)” value [26] was -0.291 and the “glycan array binding signal (z-score)” value [27] was -0.318. The “glycan array binding signal (z-score)” value [28] was -0.282.
